Compounds without any hit were thinned out: in the full panel of roughly 79,000, 15% have a hit. Active and inactive are the calls of the source. Rule as the data show it: active = growth inhibition above about 70%; inactive = the rest.
Tests used:
[1] = NCI Yeast Anticancer Drug Screen. Data for the mlh1 rad18 strain (AID 175); settings: S. cerevisiae mlh1 rad18 strain growth inhibition, hits give high values
Summary of the method: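 Cells of a genetically altered yeast strain, deficient in DNA damage repair, were treated with compound. Their growth was then compared with that of vehicle-treated cultures to give inhibition.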

[2] = NCI Yeast Anticancer Drug Screen. Data for the rad18 strain (AID 177); settings: S. cerevisiae rad18 mutant growth inhibition, hits give high values
Summary of the method: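 Compounds are applied to a repair-deficient yeast strain, and growth is compared with that of vehicle-treated cultures to give percent inhibition.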

[3] = NCI Yeast Anticancer Drug Screen. Data for the rad52 strain (AID 147);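 also: 0% = growth of vehicle-treated control cultures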; settings: S. cerevisiae rad52 mutant growth inhibition, hits give high values
Summary of the method: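 DNA repair-defective yeast; compound exposure; growth scored against vehicle controls.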

[4] = NCI Yeast Anticancer Drug Screen. Data for the wt1 strain (AID 149);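 also: 0% = growth of vehicle-treated wt1 cultures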; settings: S. cerevisiae wt1 strain (SPY 50644) growth inhibition, hits give high values
Summary of the method: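 Yeast wt1 strain exposed to compounds; growth inhibition measured relative to vehicle-treated controls.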

[5] = NCI Yeast Anticancer Drug Screen. Data for the rad50EPP+ strain (AID 151);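 also: 0% = growth of vehicle-treated control cultures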; settings: S. cerevisiae rad50 mutant strain, hits give high values
Summary of the method: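 rad50EPP+ yeast treated with test compounds. Readout: growth vs vehicle control.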

[6] = NCI Yeast Anticancer Drug Screen. Data for the rad50 strain (AID 155);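 also: 0% = growth of vehicle-only cultures of the same strain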; settings: S. cerevisiae rad50 strain growth inhibition, hits give high values
Summary of the method: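 Yeast carrying a defined DNA repair defect were exposed to test compounds, and growth was compared with vehicle-treated controls to give percent inhibition.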

[7] = NCI Yeast Anticancer Drug Screen. Data for the mec2-1 strain (AID 157); settings: S. cerevisiae mec2-1 strain, hits give high values
Summary of the method: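 Growth inhibition is read against vehicle-treated controls after compound exposure of the mec2-1 yeast strain, which is defective in DNA damage repair or cell cycle control.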

[8] = NCI Yeast Anticancer Drug Screen. Data for the rad14 strain (AID 159);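 also: 0% = growth of vehicle-treated control cultures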; settings: S. cerevisiae rad14 strain growth inhibition, hits give high values
Summary of the method: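 Yeast cells carrying a defined DNA-repair defect were exposed to compounds, and growth inhibition was calculated relative to vehicle-treated control cultures.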

[9] = NCI Yeast Anticancer Drug Screen. Data for the sgs1 mgt1 strain (AID 161);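 also: 0% = growth of cultures given vehicle only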; settings: S. cerevisiae sgs1 mgt1 strain, hits give high values
Summary of the method: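 Growth of a repair-deficient yeast mutant was monitored after compound treatment and expressed as inhibition relative to vehicle-treated cultures.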

[10] = NCI Yeast Anticancer Drug Screen. Data for the CLN2oe strain (AID 163);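 also: 0% = growth of vehicle-only control cultures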; settings: S. cerevisiae CLN2oe strain, hits give high values
Summary of the method: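 Compound-treated yeast; growth vs vehicle ctrl = % inhibition. Genetically altered strain (cell-cycle control).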

[11] = NCI Yeast Anticancer Drug Screen. Data for the bub3 strain (AID 167); settings: S. cerevisiae bub3 mutant strain, hits give high values
Summary of the method: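 Compounds were applied to a genetically altered yeast strain carrying a cell-cycle control defect. Growth inhibition was scored against vehicle-treated controls.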

[12] = NCI Yeast Anticancer Drug Screen. Data for the wt2 strain (AID 169);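 also: 0% = growth of vehicle-treated yeast cultures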; settings: S. cerevisiae wt2 strain growth inhibition, hits give high values
Summary of the method: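 Compound exposure of yeast; growth compared with vehicle controls; inhibition reported.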

[13] = NCI Yeast Anticancer Drug Screen. Data for the mlh1 strain (AID 171);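 also: 0% = growth of vehicle-treated control cultures of the same strain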; settings: S. cerevisiae mlh1 strain growth inhibition, hits give high values
Summary of the method: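 Compounds are applied to a genetically altered yeast strain, and its growth is compared with that of vehicle-treated cultures to give percent inhibition.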

[14] = NCI Yeast Anticancer Drug Screen. Data for the sgs1 strain (AID 173);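 also: 0% = growth of vehicle-only control cultures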; settings: S. cerevisiae sgs1 mutant, hits give high values
Summary of the method: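 Compounds applied to genetically altered yeast; growth compared with vehicle-treated cultures to give % inhibition.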

[15] = NCI Yeast Anticancer Drug Screen. Data for the mgt1 strain (AID 153); settings: S. cerevisiae mgt1 mutant growth inhibition, hits give high values
Summary of the method: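 Growth inhibition relative to vehicle controls was scored for the mgt1 yeast strain after compound exposure.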

[16] = NCI Yeast Anticancer Drug Screen. Data for the cln2 rad14 strain (AID 165);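 also: 0% = growth equal to vehicle treated cultures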; settings: S. cerevisiae cln2 rad14 strain, hits give high values
Summary of the method: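 Growth inhibition, relative to vehicle-treated controls, is the read-out. The test organism is a yeast strain with defined genetic alterations, cln2 rad14.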

[17] = at 5.0 µM (retest, dose inferred, filed as 0.5)
[18] = at 50.0 µM (retest, dose inferred, filed as 5.0)

Measured: growth inhibition

C[C@@H]1C[C@H]2[C@@H]3CCC4=CC(=O)C=C[C@]4(C)[C@@]3(Cl)[C@@H](Cl)C[C@]2(C)[C@@]1(O)C(=O)COP(=O)(O)O
inactive: [1]; [17] 9% | [1]; [18] 1% | [1]; at 50.0 µM -18.3% | [2]; at 1.2 µM -4% | [2]; at 3.7 µM -5% | [2]; at 11.0 µM 1% | [2]; at 33.0 µM 7% | [2]; at 100.0 µM 7%

C=C(CN(C)C)C(=O)c1cc(C)ccc1C
inactive: [3]; at 1.2 µM 5% | [3]; at 3.7 µM 32% | [4]; at 1.2 µM 8% | [4]; at 3.7 µM 23% | [4]; at 11.0 µM 56% | [5]; at 1.2 µM 1% | [5]; at 3.7 µM 9% | [5]; at 11.0 µM 32% | [6]; at 1.2 µM 4% | [6]; at 3.7 µM 23% | [6]; [17] 24% | [7]; at 1.2 µM 17% | [7]; at 3.7 µM 38% | [7]; [17] 5% | [8]; at 1.2 µM 9% | [8]; at 3.7 µM 21% | [9]; [17] 50% | [10]; at 1.2 µM 10% | [10]; at 3.7 µM 22% | [10]; at 11.0 µM 40% | [11]; at 1.2 µM 5% | [11]; at 3.7 µM 28% | [11]; [17] 61% | [12]; at 1.2 µM 3% | [12]; at 3.7 µM 16% | [13]; at 1.2 µM 12% | [13]; at 3.7 µM 32% | [14]; at 1.2 µM 16% | [14]; at 3.7 µM 40% | [1]; [17] 61% | [2]; at 1.2 µM 16% | [2]; at 3.7 µM 37%
active: [3]; at 11.0 µM 85% | [3]; at 33.0 µM 99% | [3]; at 100.0 µM 99% | [4]; at 33.0 µM 98% | [4]; at 100.0 µM 99% | [5]; at 33.0 µM 80% | [5]; at 100.0 µM 98% | [6]; at 11.0 µM 83% | [6]; at 33.0 µM 98% | [6]; [18] 99% | [6]; at 50.0 µM 99.4% | [6]; at 100.0 µM 99% | [7]; at 11.0 µM 86% | [7]; at 33.0 µM 99% | [7]; [18] 99% | [7]; at 50.0 µM 99.4% | [7]; at 100.0 µM 99% | [8]; at 11.0 µM 80% | [8]; at 33.0 µM 99% | [8]; at 100.0 µM 99% | [9]; [18] 99% | [9]; at 50.0 µM 99.5% | [10]; at 33.0 µM 98% | [10]; at 100.0 µM 98% | [11]; at 11.0 µM 90% | [11]; at 33.0 µM 99% | [11]; [18] 99% | [11]; at 50.0 µM 98.8% | [11]; at 100.0 µM 99% | [12]; at 11.0 µM 75% | [12]; at 33.0 µM 99% | [12]; at 100.0 µM 99% | [13]; at 11.0 µM 89% | [13]; at 33.0 µM 99% | [13]; at 100.0 µM 99% | [14]; at 11.0 µM 86% | [14]; at 33.0 µM 99% | [14]; at 100.0 µM 99% | [1]; [18] 99% | [1]; at 50.0 µM 99.2% | [2]; at 11.0 µM 86% | [2]; at 33.0 µM 98% | [2]; at 100.0 µM 99%

Cc1[nH]c2ccccc2c1C(c1ccc(N)cc1)c1c(C)[nH]c2ccccc12
active: [6]; [18] 90% | [6]; at 50.0 µM 95.3% | [7]; [18] 94% | [7]; at 50.0 µM 96.4% | [9]; [18] 96% | [9]; at 50.0 µM 98.2% | [11]; [18] 85% | [11]; at 50.0 µM 98.4% | [1]; [18] 96% | [1]; at 50.0 µM 98.5%
inactive: [3]; at 1.2 µM 3% | [3]; at 3.7 µM 3% | [3]; at 11.0 µM -6% | [3]; at 33.0 µM -1% | [3]; at 100.0 µM 41% | [4]; at 1.2 µM -2% | [4]; at 3.7 µM -1% | [4]; at 11.0 µM -2% | [4]; at 33.0 µM -1% | [4]; at 100.0 µM 45% | [15]; at 1.2 µM -3% | [15]; at 3.7 µM 0% | [15]; at 11.0 µM 0% | [15]; at 33.0 µM 0% | [15]; at 100.0 µM 48% | [6]; at 1.2 µM 6% | [6]; at 3.7 µM 3% | [6]; [17] 0% | [6]; at 11.0 µM -5% | [6]; at 33.0 µM 1% | [6]; at 100.0 µM 40% | [7]; at 1.2 µM -1% | [7]; at 3.7 µM -1% | [7]; [17] 4% | [7]; at 11.0 µM -1% | [7]; at 33.0 µM -1% | [7]; at 100.0 µM 45% | [8]; at 1.2 µM 5% | [8]; at 3.7 µM 0% | [8]; at 11.0 µM 0% | [8]; at 33.0 µM 6% | [8]; at 100.0 µM 50% | [9]; [17] 8% | [10]; at 1.2 µM -1% | [10]; at 3.7 µM -3% | [10]; at 11.0 µM -6% | [10]; at 33.0 µM 0% | [10]; at 100.0 µM 25% | [16]; [17] 4% | [16]; [18] 45% | [16]; at 50.0 µM 39% | [11]; at 1.2 µM -3% | [11]; at 3.7 µM -3% | [11]; [17] 0% | [11]; at 11.0 µM -6% | [11]; at 33.0 µM -5% | [11]; at 100.0 µM 38% | [12]; at 1.2 µM -2% | [12]; at 3.7 µM -11% | [12]; at 11.0 µM -10% | [12]; at 33.0 µM -1% | [12]; at 100.0 µM 47% | [13]; at 1.2 µM 1% | [13]; at 3.7 µM -1% | [13]; at 11.0 µM -2% | [13]; at 33.0 µM 0% | [13]; at 100.0 µM 50% | [14]; at 1.2 µM -12% | [14]; at 3.7 µM -14% | [14]; at 11.0 µM -19% | [14]; at 33.0 µM -5% | [14]; at 100.0 µM 62% | [1]; [17] 6% | [2]; at 1.2 µM 4% | [2]; at 3.7 µM 4% | [2]; at 11.0 µM -1% | [2]; at 33.0 µM 0% | [2]; at 100.0 µM 47%

Source: PubChem BioAssay (NCI)
